# Assay outcomes from PubChem.
# NS1 function inh – blocks influenza NS1 protein function. Potency, µM (titrated, usually from 46.1 µM), for inactives: at the top dose activity, positive = more growth. actives 0.4% (n = 270,000). AID 2326; calls by dose curve; note: actives are rising curves; nearly all actives have a fitted effect of over 50% in size
#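 Compounds were scored for reversing the slow growth caused by influenza A NS1 in S. cerevisiae, measured by optical density at 600 nm. Assay medium contained 2% galactose at pH 6.0; NS1-free yeast of the same strain were the positive control.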
# Pf growth 96h – P. falciparum growth inhibition at 96 hour, primary screen for plastid delayed-death inhibitors | P. falciparum luciferase reporter growth, 96 h | Potency, µM (doses to about 28.7 µM), for the others: at the top dose activity change, negative = inhibition, usual class: inhibitors | actives 6.9% (n = 320,000); note: % is set by controls: 0 for no effect and ±100 for the full control effect
#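 Parasite growth measured via integrated firefly luciferase reporter in P. falciparum. Infected erythrocytes at 2% hematocrit, 0.05% parasitemia final were treated 96 hours at 37 C under 5% CO2, and luminescence was read.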
# VACV Venus inh – vaccinia inhibition (Venus reporter). Vaccinia virus Venus reporter expression, fluorescence. Potency, µM (highest dose often 36.5 µM), without a hit: top-dose activity change, negative = inhibition, actives largely listed as inhibitors. actives 0.46% (n = 330,000). AID 720580; calls by dose curve; tested in A549 cells; note: % is set by controls: 0 for no effect and ±100 for the full control effect; nearly all actives have a fitted effect of over 30% in size
# Pf growth 48h – P. falciparum growth inhibition at 48 hours (one generation); AID 504832; P. falciparum luciferase growth in erythrocytes, 48 h; actives 5.9% (n = 310,000); Potency, µM (top dose mostly 28.7 µM), for the others: at the top dose activity change, negative = inhibition, usual class: inhibitors; note: % is set by controls: 0 for no effect and ±100 for the full control effect
#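 A one-generation exposure of luciferase-tagged malaria parasites in RPMI 1640/Albumax erythrocyte culture, 37 C and 5% CO2. Inhibition is inferred from decreased luminescence after adding detection reagent.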
# Vaccinia mCherry – inhibitors of vaccinia virus infection (mCherry reporter signal); Vaccinia virus mCherry reporter infection, fluorescence; Potency, µM (top dose mostly 36.5 µM), without a hit: at the highest dose activity change, negative = inhibition, most hits filed as inhibitors; actives 0.63% (n = 310,000); calls by dose curve; tested in A549 cells; note: % is set by controls: 0 for no effect and ±100 for the full control effect; nearly all actives have a fitted effect of over 35% in size
# HCV inh – inhibitors of hepatitis C virus infection; Huh7.5.1 HCVcc-Cre infection, luciferase reporter, 44 h; Potency, µM (doses to about 41.8 µM), for the others: top-dose activity change, negative = inhibition, actives largely listed as inhibitors; actives 3.4% (n = 340,000); AID 651820; note: % is set by controls: 0 for no effect and ±100 for the full control effect
#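 Cells seeded at 1,000/well and cultured 4 h, then compounds added followed by HCVcc-Cre virus (~0.5 moi). After 44 h further culture, luciferase substrate was added, plates held 15 min at room temperature, and luminescence read for 15 sec.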
# * marks the source's active call; other numbers are inactive results; i = inactive; ? = inconclusive; . = not tested or not shown; [ ] = remark or other dose. In the library only some 11% were active in any assay of this set; here they are far more common. Unless noted, calls come from the whole dose curve; as a rule, active = well fitted inhibition curve with a large enough effect; inconclusive = small, poorly fitted or top-dose-only effect, or another doubt; inactive = no such curve, though single readings can be large or run the other way. Potency is the fitted concentration of half-maximal effect.
SMILES,NS1 function inh,Pf growth 96h,VACV Venus inh,Pf growth 48h,Vaccinia mCherry,HCV inh
Cc1cccc(N2C(=O)N3[C@H](c4ccc(F)cc4)[C@@H]4C(=O)N(C5CCCCC5)C(=O)[C@@H]4[C@]3(Cc3ccc(Cl)cc3)C2=O)c1,?,?,-20.4%,?,i,-1.6%
Cn1c(=O)[nH]c2nnc(-c3ccc(Cl)c(Cl)c3)nc2c1=O,-57.4%,1.65µM*,-6.6%,?,-6.4%,18.4%
COc1cccc(C2=NOC(C(=O)NCc3ccccc3)C2)c1 (stereo not drawn),-31.5%,4.15µM*,-25.4%,-2.3%,-4.3%,26.1%
CCOC(=O)Cn1nc(C)c2ccccc2c1=O,8.8%,.,-12.6%,16.0%,i,9.2%
COc1ccc(C)cc1NC(=O)CSc1nnc(-c2ccco2)n1Cc1ccco1,-34.7%,10.4µM*,.,-19.0%,.,?
CN(C)CCNC(=O)c1cccc2nc3cccc(F)c3nc12,.,.,3.16µM*,.,?,?
O=C(Cc1csc(NC(=O)c2ccc(F)cc2)n1)NO,.,8.28µM*,-2.8%,?,-14.6%,2.3%
CN(C)c1ccc(C(=O)OCC(=O)c2cccs2)cc1,-3.5%,9.28µM*,-16.3%,362.2%,i,-17.1%
CCn1c(=O)cc(SCC(=O)Nc2cc(OC)c(OC)c(OC)c2)c2ccccc21,7.1%,.,.,-7.2%,.,?
COc1ncnc2c1oc1nc(CC(C)C)c3c(c12)CC(C)(C)OC3,4.9%,?,-6.3%,2.08µM*,-7.5%,-6.0%
O=C(OCC(=O)C12CC3CC(CC(C3)C1)C2)c1ccccn1,-10.1%,48.7%,.,18.9%,.,17.2%
COc1ccc(N(C)C(=O)Cn2c(=O)oc3ccccc32)c(OC)c1,-2.3%,?,-17.3%,23.6%,i,4.2%
CC(C)(C)C(=O)Cn1c(NCCCO)nc2ccccc21,0.4%,11.7µM*,13.5%,11.4%,.,3.2%
COC(=O)Cn1c(=O)c2c(nc3n2CCN3c2cccc(C)c2)n(C)c1=O,.,.,0.5%,.,-3.1%,.
CCN1/C(=C2\C(=O)N(C)C(=S)N2C)C=Cc2cc(OC)ccc21,2.2%,0.0%,-7.2%,14.7µM*,-28.0%,8.7%
CN(C)c1cc[n+](CC(=O)Nc2ccc(Cl)c([N+](=O)[O-])c2)cc1,-6.1%,-18.2%,-7.8%,1.17µM*,?,7.5%
CCOc1cc(/C=N/Nc2nc(=O)[nH]nc2C)ccc1O,.,17.3%,-10.7%,2.33µM*,-15.5%,-3.4%
Cc1ccc(Cl)cc1N1CCN(C(=O)c2noc(C)c2[N+](=O)[O-])CC1,-15.8%,?,.,?,.,10µM*
O=C(NCCc1csc(-c2cccc(F)c2)n1)c1ccco1,-34.7%,-2.2%,-5.4%,15.4%,-9.7%,10µM*
N#Cc1c2n(c3c(=O)n(Cc4ccccc4Cl)cnc13)CCCC2,10.5%,.,.,28.6%,.,11.2µM*
Oc1ccc(/C=N/Nc2ccnc3cc(Cl)ccc23)c(O)c1O,5.8%,?,4.1%,?,-3.6%,?
N#CC1(c2ccccc2)CCC(=NNS(=O)(=O)c2ccccc2)CC1 (stereo not drawn),.,-6.2%,.,?,.,0.8%
Cc1nn(Cc2c(F)c(F)c(F)c(F)c2F)c(C)c1NC(=O)c1ccc(COc2ccc(Cl)cc2Cl)o1,24.1%,?,?,-8.8%,?,7.08µM*
COc1ccc(NC(=S)NC(NC(=O)c2ccccc2Cl)C(Cl)(Cl)Cl)c([N+](=O)[O-])c1 (stereo not drawn),2.8%,3.7µM*,-21.6%,.,-10.0%,?
c1ccc(-c2csc3ncnc(-n4cnc5ccccc54)c23)cc1,-3.5%,84.5%,?,-8.4%,.,-6.2%
SMILES,NS1 function inh,Pf growth 96h,VACV Venus inh,Pf growth 48h,Vaccinia mCherry,HCV inh
Nc1nnc(SCC(=O)NCc2ccc3c(c2)OCO3)s1,3.9%,.,-12.7%,4.1%,.,2.7%
CCc1ccccc1NC(=S)N(CCCN1CCN(C)CC1)Cc1cccs1,.,?,0.4%,16.9%,?,-7.8%
COc1ccc(O)c(/C=N/n2c(-c3ccco3)csc2=Nc2cccnc2)c1,7.5%,-18.9%,-15.5%,-11.7%,-27.1%,-1.2%
CC(=O)NC(c1cccc([N+](=O)[O-])c1)c1c(OC(C)=O)ccc2ccccc12 (stereo not drawn),.,.,-23.0%,.,-14.1%,-23.6%
Cc1cccc(NC(=O)CSc2nc(N)c(NC(=O)c3ccccc3F)c(=O)[nH]2)c1,18.8%,?,-12.7%,33.3%,-11.5%,3.5%
COC(=O)c1c(NC(=O)c2ccc([N+](=O)[O-])o2)sc2c1CCN(C(C)C)C2,-106.6%,?,14.1µM*,14.7µM*,?,2.82µM*
O=c1cc(Br)c(O)c(Br)cc1Br,.,.,-10.4%,.,i,3.5%
CCN1CCN(c2ncnc3c2oc2nc(C(C)C)c4c(c23)CCC4)CC1,-1.6%,3.29µM*,.,15.7%,.,.
COc1cc(C(=O)N/N=C/c2cccc(Oc3ccccc3)c2)ccc1O,-6.8%,10.7%,-27.3%,19.7%,-17.7%,-12.9%
CCC1Nc2ncnc(N3CCN(c4ccccc4)CC3)c2N(Cc2ccc(OC)cc2)C1=O (stereo not drawn),.,11.7µM*,-19.2%,11.7µM*,-16.4%,2.82µM*
COC(=O)CSc1nnc(-c2ccoc2C)n1-c1ccc(OC)cc1,-55.5%,?,7.0%,6.4%,-11.7%,22.2%
C=CCNC(=S)N/N=C/c1ccc(-c2ccc(OC)cc2)o1,1.7%,?,?,5.22µM*,?,?
Cc1ccc[n+](CC(=O)Nc2ccc(N(C)C)cc2)c1,5.5%,5.22µM*,.,-18.4%,.,10.5%
CCC(c1nnnn1Cc1cccs1)N1CCN(C2CCCC2)CC1 (stereo not drawn),3.0%,?,-1.5%,7.3%,-2.8%,?
O=C(NCC1CCN(Cc2ccc(F)cc2)CC1)C1CCCN(c2ncnc3c2nc2n3CCCCC2)C1 (stereo not drawn),-2.9%,9.28µM*,.,?,.,?
Cc1oc2cc(O)cc(C)c2c(=O)c1-c1cnn(-c2ccccc2)c1,-8.0%,-1.4%,?,13.1µM*,-4.2%,8.91µM*
Cc1ccc(CSCC(=O)NCCCN2CCOCC2)cc1,-2.0%,8.8%,.,51.1%,.,10.4%
Cc1nc(-c2ccc(F)cc2)c(CC(=O)N(C)CC(=O)Nc2ccccc2Br)s1,.,?,-4.4%,13.1µM*,-7.2%,-0.5%
CCCN1C(=O)/C(=C/c2ccc(C)o2)SC1=Nc1ccc(OC)cc1,-1.5%,?,-1.1%,?,.,-22.0%
CC(C)N(CC#CCC(O)(c1ccccc1)C1CCCC1)CCO (stereo not drawn),-0.9%,6.4%,.,-14.2%,.,-5.1%
